{"source": "the supplement of paper PMC11732987", "about": "“Enantioselective OTUD7B fragment discovery through chemoproteomics screening and high-throughput optimisation” (Communications Chemistry, 2025)", "data": [{"target": "T1, USP22 (UniProt Q9UPT9)", "T1 sequence (whole entry)": "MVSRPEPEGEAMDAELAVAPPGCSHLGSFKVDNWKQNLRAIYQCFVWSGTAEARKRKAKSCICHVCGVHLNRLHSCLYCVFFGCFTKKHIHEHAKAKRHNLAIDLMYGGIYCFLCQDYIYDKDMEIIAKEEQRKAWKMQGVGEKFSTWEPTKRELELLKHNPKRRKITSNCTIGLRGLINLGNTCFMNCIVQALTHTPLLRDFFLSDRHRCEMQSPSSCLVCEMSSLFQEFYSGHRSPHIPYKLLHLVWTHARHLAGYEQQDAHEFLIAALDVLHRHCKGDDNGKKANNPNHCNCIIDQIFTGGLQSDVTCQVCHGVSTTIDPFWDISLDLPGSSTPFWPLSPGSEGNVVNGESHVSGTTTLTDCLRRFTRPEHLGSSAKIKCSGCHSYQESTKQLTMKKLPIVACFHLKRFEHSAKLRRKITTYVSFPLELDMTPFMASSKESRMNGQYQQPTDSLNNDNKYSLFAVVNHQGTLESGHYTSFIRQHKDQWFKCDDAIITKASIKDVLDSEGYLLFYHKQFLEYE", "test": "log2 ratio of Biotin-Ahx-Ub-VS probe labelling (fragment/DMSO); higher = less target engagement (more negative = stronger competition), active = hit call of the paper (q ≤ 0.05, log2 ratio ≤ -1)", "conditions": "compound concentration: 200 uM; treatment time: 3 h", "experimental": "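Competitive ABPP in HEK293T cell lysate. Lysates were treated with each chloroacetamide fragment at 200 µM for 3 h, then with Biotin-Ahx-Ub-VS (0.5 µM, 1 h), NeutrAvidin-enriched and analysed by diaPASEF LC-MS/MS. Protein LFQ was median-normalised; average log2 ratio is fragment/DMSO from an unpaired t-test (n=3 treated, n=44 DMSO). Hits: q ≤ 0.05, log2 ratio ≤ -1, unique peptides ≥ 2.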", "values": [{"smiles": "CC1CCc2onc(CNC(=O)CCl)c2C1", "note": "(stereo not given)", "log2 ratio of Biotin-Ahx-Ub-VS probe labelling": "0.192 (inactive)"}, {"smiles": "O=C(CCl)NCCc1ccc(F)cc1", "log2 ratio of Biotin-Ahx-Ub-VS probe labelling": "0.0853 (inactive)"}, {"smiles": "O=C(CCl)N1CCC(OCc2ccccc2F)CC1", "log2 ratio of Biotin-Ahx-Ub-VS probe labelling": "-0.181 (inactive)"}, {"smiles": "O=C(CN1CCN(C(=O)CCl)CC1)Nc1cccc(F)c1", "log2 ratio of Biotin-Ahx-Ub-VS probe labelling": "0.00778 (inactive)"}, {"smiles": "CCCn1nccc1NC(=O)CCl", "log2 ratio of Biotin-Ahx-Ub-VS probe labelling": "0.165 (inactive)"}, {"smiles": "O=C(CCl)NCc1noc(C2CC2)n1", "log2 ratio of Biotin-Ahx-Ub-VS probe labelling": "-0.122 (inactive)"}, {"smiles": "Cc1n[nH]c2c1CN(C(=O)CCl)CC2", "log2 ratio of Biotin-Ahx-Ub-VS probe labelling": "-0.846 (inactive)"}, {"smiles": "CC(NC(=O)CCl)c1cccc2ccccc12", "note": "(stereo not given)", "log2 ratio of Biotin-Ahx-Ub-VS probe labelling": "-0.925 (inactive)"}, {"smiles": "Cl.O=C(CCl)N[C@H]1C[C@@H](n2cccn2)C1", "log2 ratio of Biotin-Ahx-Ub-VS probe labelling": "0.044 (inactive)"}, {"smiles": "Cl.Cn1ncc2c1CC(NC(=O)CCl)CC2", "note": "(stereo not given)", "log2 ratio of Biotin-Ahx-Ub-VS probe labelling": "0.0984 (inactive)"}, {"smiles": "Cc1ccc(C)c(NC(=O)CCl)c1", "log2 ratio of Biotin-Ahx-Ub-VS probe labelling": "-0.27 (inactive)"}, {"smiles": "NC(=O)C1CCCCN1C(=O)CCl", "note": "(stereo not given)", "log2 ratio of Biotin-Ahx-Ub-VS probe labelling": "0.159 (inactive)"}, {"smiles": "Cc1ncc2c(n1)CCN(C(=O)CCl)C2", "log2 ratio of Biotin-Ahx-Ub-VS probe labelling": "-0.119 (inactive)"}, {"smiles": "O=C(CCl)NC1CCC2(CC1)OCCO2", "log2 ratio of Biotin-Ahx-Ub-VS probe labelling": "-0.165 (inactive)"}, {"smiles": "N#Cc1ccc(CNC(=O)CCl)cc1", "log2 ratio of Biotin-Ahx-Ub-VS probe labelling": "0.193 (inactive)"}, {"smiles": "O=C(CCl)NCc1cccc(N2CCCC2=O)c1", "log2 ratio of Biotin-Ahx-Ub-VS probe labelling": "0.303 (inactive)"}, {"smiles": "Cc1ccc(-c2nnc(C)[nH]2)c(NC(=O)CCl)c1", "log2 ratio of Biotin-Ahx-Ub-VS probe labelling": "0.0459 (inactive)"}, {"smiles": "Cc1cccc(N(CCC#N)C(=O)CCl)c1C", "log2 ratio of Biotin-Ahx-Ub-VS probe labelling": "-0.11 (inactive)"}, {"smiles": "CCC1c2ccsc2CCN1C(=O)CCl", "note": "(stereo not given)", "log2 ratio of Biotin-Ahx-Ub-VS probe labelling": "0.0245 (inactive)"}, {"smiles": "Cc1cccc2nc(CCNC(=O)CCl)cn12.Cl", "log2 ratio of Biotin-Ahx-Ub-VS probe labelling": "0.075 (inactive)"}, {"smiles": "CCN(Cc1ccc(C#N)cc1F)C(=O)CCl", "log2 ratio of Biotin-Ahx-Ub-VS probe labelling": "-0.094 (inactive)"}, {"smiles": "Cc1noc(N2CCN(C(=O)CCl)CC2)n1.Cl", "log2 ratio of Biotin-Ahx-Ub-VS probe labelling": "0.0656 (inactive)"}, {"smiles": "C/C(=C\\CNC(=O)CCl)c1cnn(C)c1.Cl", "log2 ratio of Biotin-Ahx-Ub-VS probe labelling": "0.026 (inactive)"}, {"smiles": "O=C(CCl)N1CCCN(C(=O)c2ccc(Cl)cc2)CC1", "log2 ratio of Biotin-Ahx-Ub-VS probe labelling": "-0.095 (inactive)"}, {"smiles": "CCN1C(=O)C2CN(C(=O)CCl)CCN2C1=O", "note": "(stereo not given)", "log2 ratio of Biotin-Ahx-Ub-VS probe labelling": "0.199 (inactive)"}, {"smiles": "O=C(CCl)NCc1ccc(Cl)cc1", "log2 ratio of Biotin-Ahx-Ub-VS probe labelling": "-0.199 (inactive)"}, {"smiles": "O=C(CCl)N1CCC(O)(Cc2ccc(F)cc2)C1", "note": "(stereo not given)", "log2 ratio of Biotin-Ahx-Ub-VS probe labelling": "-0.265 (inactive)"}, {"smiles": "Cl.O=C(CCl)NCCN1CCc2ccccc21", "log2 ratio of Biotin-Ahx-Ub-VS probe labelling": "-1.07 (active)"}, {"smiles": "Cc1nc(-c2cccc(NC(=O)CCl)c2)cs1", "log2 ratio of Biotin-Ahx-Ub-VS probe labelling": "-0.0833 (inactive)"}, {"smiles": "CS(=O)(=O)N1CCCN(C(=O)CCl)CC1", "log2 ratio of Biotin-Ahx-Ub-VS probe labelling": "0.0754 (inactive)"}, {"smiles": "N#Cc1cnn(-c2ccccc2)c1NC(=O)CCl", "log2 ratio of Biotin-Ahx-Ub-VS probe labelling": "0.00637 (inactive)"}, {"smiles": "COc1ccc(CN(C)C(=O)CCl)cc1", "log2 ratio of Biotin-Ahx-Ub-VS probe labelling": "-0.227 (inactive)"}, {"smiles": "O=C(CCl)N1CCC(C(=O)N2CCCC2)CC1", "log2 ratio of Biotin-Ahx-Ub-VS probe labelling": "0.0347 (inactive)"}, {"smiles": "CN(C(=O)CCl)c1nc2ccccc2s1", "log2 ratio of Biotin-Ahx-Ub-VS probe labelling": "-0.0338 (inactive)"}, {"smiles": "Cl.Cn1nccc1C(NC(=O)CCl)c1ccccc1", "note": "(stereo not given)", "log2 ratio of Biotin-Ahx-Ub-VS probe labelling": "-0.153 (inactive)"}, {"smiles": "CN(CCc1ncc(Br)cn1)C(=O)CCl.Cl", "log2 ratio of Biotin-Ahx-Ub-VS probe labelling": "-0.0976 (inactive)"}, {"smiles": "Cc1nc(CN2CCCN(C(=O)CCl)CC2)no1.Cl", "log2 ratio of Biotin-Ahx-Ub-VS probe labelling": "0.125 (inactive)"}, {"smiles": "COCC[C@@H](NC(=O)CCl)c1ccccc1", "log2 ratio of Biotin-Ahx-Ub-VS probe labelling": "0.104 (inactive)"}, {"smiles": "Cc1nc(CNC(=O)CCl)c2ccccn12.Cl", "log2 ratio of Biotin-Ahx-Ub-VS probe labelling": "0.0129 (inactive)"}, {"smiles": "O=C(CCl)NCC1(c2ccccc2)CC1", "log2 ratio of Biotin-Ahx-Ub-VS probe labelling": "0.0204 (inactive)"}]}]}
